Rows were chosen to be rich in hits. Some 2.1% of all compounds tested hit in one or more screens of this group.
Abeta rescue: A-beta toxicity reversal in yeast; yeast expressing A-beta42, growth rescue, OD600, 48 h; response scale: 0% DMSO, 100% iron-clioquinol control; Potency, µM (titrated, usually from 46.1 µM), usual class: activators; 410,000 tested, 0.063% active; further: nearly all actives have a fitted effect of over 55% in size
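Yeast growth medium received pinned compounds, then yeast cells expressing toxic A-beta were added; plates incubated at 30 C for 48 hr. Growth read as absorbance at 600 nm, normalized to DMSO and equimolar FeCl3 plus clioquinol controls.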
TDP-43 yeast inh: inhibitors of TDP-43 toxicity in yeast; 410,000 tested, 1.8% active; Potency, µM (top dose mostly 46.1 µM), inactives show top-dose growth rescue (activation), usual class: activators; TDP-43 expressing yeast growth rescue, BacTiter-Glo, 24 h; further: % of control where 0% means no effect; nearly all actives have a fitted effect of over 50% in size
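Yeast expressing TDP-43 (pregrown in raffinose, seeded at OD600=0.02 in galactose medium) exposed to compounds 24 hr at 30 deg C. Growth read by BacTiter-Glo luminescence; rescue of toxicity appears as increased signal.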
FUS suppressor: suppressors of FUS proteinopathy in yeast. Potency, µM (doses to about 76.6 µM), actives largely listed as activators. AID 1347120. S. cerevisiae FUS-expressing, growth rescue, OD600, 24 h. 390,000 tested, 0.24% active;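 further: plate controls were DMSO vehicle for no effect and reference control for full effect; nearly all actives have a fitted effect of over 55% in size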
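Cultures pregrown in 2.5% raffinose medium are shifted to minimal medium containing 2% galactose to express toxic FUS. Compounds are tested at several concentrations. After 24hr at 30C, growth is quantified at 600 nm absorbance.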
aSyn rescue: alpha-synuclein toxicity inhibition in yeast. Yeast expressing alpha-synuclein, growth rescue, BacTiter-Glo, 24 h. Potency, µM (highest dose often 46.1 µM), for inactives: at the top dose growth rescue (activation), hits mostly activators. 370,000 tested, 0.14% active. AID 652106; further: % of control where 0% means no effect; nearly all actives have a fitted effect of over 65% in size
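Screening used galactose-induced yeast with toxic alpha-synuclein levels, exposed to compound for 24 hr at 30 deg C. Cell growth, read with BacTiter-Glo luminescence, gave the measured signal.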
* = called active by the depositor; i = inactive; ? = inconclusive; nt = no result shown; [ ] = remark or other dose. The call rests on the fitted dose curve; in most records, active means well fitted curve in the direction sought with a large enough effect; inconclusive means small, poorly fitted or top-dose-only effect, or another doubt; inactive means no such curve, though single readings can be large; an effect the other way counts as inactive or inconclusive. Potency means the concentration at half of the fitted maximal effect.

SMILES | Abeta rescue | TDP-43 yeast inh | FUS suppressor | aSyn rescue
Cc1cc(C)nc(NC(=O)Cc2ccc(Cl)cc2)c1 | i | 17.8µM* | i | -7.4%
Cc1nc(-c2nc(-c3c(C(=O)NN)noc3C)cs2)cs1 | i | -15.8%[0.397 µM] | i | -7.1%
CC(=O)N1CCc2c(sc3c2c(=O)n(CCc2ccccc2)c(=O)n3Cc2cccc(C)c2)C1 | i | 22.4µM* | i | nt
CNC(=O)c1cc2c(ccc3ccccc32)o1 | i | ? | i | 11.2µM*
Cc1ccc(S(=O)(=O)N[C@@H](Cc2ccccc2)C(=O)N2CCC(C(=O)N[C@@H](CCC(N)=O)C(=O)O)CC2)cc1 | i | 5.6% | i | -1.7%
CCC(C)[C@H](NC(=O)N1CCC(C)CC1)C(=O)O (stereo partly specified) | i | 4.4% | i | -0.8%
O=S(=O)(NCc1ccccc1)c1ccc(Br)s1 | i | 11.2µM* | i | 9.6%
O=C(O)CSc1ncnc2c1oc1ccccc12 | i | -13.8% | i | -0.4%
CCC(C)Sc1nc2c(c(=O)n1C)SC(C)C2 (stereo unspecified) | i | 17.8µM* | i | -14.6%
CCCCN(CC)CCNC(=O)c1cc2cc3ccc(Cl)cc3nc2o1 | i | -11.3% | i | -6.7%
OCc1ccccc1-c1ccc2nncn2c1 | i | 35.5µM* | i | ?
FC(F)(F)c1ccccc1Cc1c(-c2cccc(Br)c2)nc2c3ccccc3ccn12 | i | 14.1µM* | i | 2.1%
CCCc1cc(=O)[nH]c(SCC)n1 | i | -15.0% | ? | 0.9%
COC(=O)c1ccccc1NC(=S)NC(=O)c1ccccc1 | i | ? | i | -14.7%
COc1ccc(NC(=O)c2cc(-c3ccccc3)nc3c2cnn3C(C)C)cc1 | i | -0.3% | i | 0.8%
CCS(=O)(=O)n1nc(-c2ccc(Cl)cc2)nc1SCc1ccccc1 | i | -48.1% | nt | -40.9%
CCCC(=O)c1ccc(N2CCN(C(=O)c3ccccc3)CC2)c(F)c1 | i | ? | ? | -6.0%
c1coc(CNc2ncnc3sc4c(c23)CCCCC4)c1 | i | 12.6µM* | i | -0.3%
O=C(O)CCc1ccc(-c2ccc(Cl)cc2)o1 | i | ? | i | -47.2%
Clc1nc2c(-c3ccccc3)nnn2c2ccccc12 | i | 6.31µM* | i | -16.2%
Cc1cc(/C=N/n2cnnc2)c(C)n1-c1ccc2c(c1)OCO2 | i | -9.7% | i | 8.1%
O=C(c1ccc(F)cc1)N1CCC(C(=O)N2CCCc3ccccc32)CC1 | i | ? | i | 7.5%
O=C(Nc1c(F)cc(F)cc1Br)c1cc(-c2ccc(O)cc2)on1 | i | 11.2µM* | i | -20.0%
COc1ccc(S(=O)(=O)N2CCCCC2)cc1NC(=S)Nc1cccc(Cl)c1C | i | -6.3% | 2.82µM* | 0.9%
Fc1ccccc1-n1cc(-c2ccccc2)[nH]c1=S | ? | 12.6µM* | i | 2.9%
SMILES | Abeta rescue | TDP-43 yeast inh | FUS suppressor | aSyn rescue
O=C(CSC1=Nc2ccccc2N=C(c2ccc(F)cc2)C1)Nc1ccc(Cl)cc1 | i | 19.2% | i | nt
CCCCS/C(N)=N/N=C/c1ccccc1O | i | 11.2µM* | i | -3.1%
COc1ccc(C(=O)NCCc2sc(-c3cccc(F)c3)nc2C)cc1 | i | 22.4µM* | ? | nt
CC(C)(C)c1ccc(C(=O)N2CCNCC2)cc1 | i | -3.9% | i | -5.3%
CCc1ccc(Nc2ncnc3sc4c(c23)CCCC4)cc1 | i | 20µM* | i | 0.4%
O=C(O)C1CCN(c2c([N+](=O)[O-])cc(C(F)(F)F)cc2[N+](=O)[O-])CC1 | i | 20µM* | i | 3.0%
CCn1ccc2c(OCC(=O)Nc3ccccc3C)cccc2c1=O | i | 12.6µM* | i | nt
COc1nnc(-c2ccc(N3CCOCC3)c(NC(C)=O)c2)c2ccccc12 | i | -11.4% | i | -16.8%
COc1ccc(-n2cc(C(=O)c3ccccc3O)cn2)cc1 | i | 12.6µM* | i | -4.7%
Oc1ccc(C=NNc2ccccn2)c(O)c1 | i | 17.2% | nt | 2.9%
CCCCN(C)C(=O)c1sc(=O)n(Cc2cc(Cl)ccc2OC)c1C | i | ? | i | 10.3%
O=C(CCC1N=C2c3ccccc3N=C(SCC(=O)Nc3ccc(F)cc3)N2C1=O)NCc1cccs1 (stereo unspecified) | i | 35.5µM* | ? | nt
Cc1ccc2nc(NC(=O)c3ccccn3)sc2c1 | i | 10µM* | i | 7.08µM*
CCN1CCN(C(c2ccccc2)c2c(O)cc(C)n(CCOC)c2=O)CC1 (stereo unspecified) | i | -19.8% | i | nt
CN(C)c1ccc(C(CNS(=O)(=O)c2ccc3ccccc3c2)c2c[nH]c3ccccc23)cc1 (stereo unspecified) | i | 13.8% | nt | 3.2%
CC1(C)Cc2ccccc2-c2nc3ccccc3c(=O)n21 | i | 12.6µM* | i | 2.1%
O=C(O)c1ccc(Oc2nc3ccccc3s2)cc1 | i | 12.6µM* | nt | ?
Cc1ccc([C@@H]2CC=C(C(=O)O)[C@H](c3ccc(Br)cc3)N2S(=O)(=O)c2ccccc2C)cc1 | i | -16.1% | i | -6.2%
Cc1cc(C)nc(Nc2ccc(F)cc2)n1 | i | 25.1µM* | i | -0.3%
Cc1cc(Nc2ccc(Cl)cc2)n(-c2cccc(Cl)c2)n1 | i | 22.4µM* | i | 8.8%
CC(/C=N/NC(=O)CSc1ccccn1)=C\c1ccc(C(C)C)cc1 | i | 20µM* | nt | 7.5%
Cc1nc(SCC(=O)NCc2ccc3c(c2)OCO3)c(C#N)c2c1CCCC2 | i | ? | i | 17.8µM*
O=C(NCc1ccco1)c1cccc2c(-c3ccc(F)c(F)c3)coc12 | i | 14.1µM* | i | 1.5%
N#Cc1ccc(OCc2cccc(S(=O)(=O)N3CCOCC3)c2)cc1 | i | ? | i | 20.6%
COCCCNC(=S)N1CCN(c2nc(-c3ccc(F)cc3)cs2)CC1 | ? | 22.4µM* | ? | -2.1%
SMILES | Abeta rescue | TDP-43 yeast inh | FUS suppressor | aSyn rescue
CCN1C=C(Cc2ccc(OC)cc2)C2=C(C1)C(c1ccc(OC)cc1)C(C#N)=C(N)O2 (stereo unspecified) | i | -4.6% | 35.5µM* | 1.8%
COc1ccccc1OCC(=O)NNC(=S)NC(=O)c1ccco1 | 7.94µM* | 29.2% | i | ?
Cc1cc(NS(=O)(=O)c2ccc(NC(=O)CCc3ccccc3)cc2)no1 | i | -15.3% | i | -10.4%
O=C(Nc1nc2ccc(F)cc2s1)c1cccc(S(=O)(=O)N2CCc3ccccc32)c1 | i | 16.0% | nt | 15.3%
COc1ccc(C(=O)NC(c2ccccc2Cl)c2cc(Cl)c3cccnc3c2O)cc1 (stereo unspecified) | i | ? | i | 15.8µM*
COc1ccc2c(c1)c(=O)oc1cc(OCC(=O)NC3CCCCC3)ccc12 | ? | 15.8µM* | i | 0.2%
COc1ccc(/C(N)=N/OC(=O)CCC2CCCC2)cc1OC | i | ? | i | 0.9%

Screens as filed in PubChem BioAssay.
